The text below walks through data of PubChem BioAssay (NCATS).

A number with no mark means an inactive call. Inconclusive results are not listed. Active and inactive are the calls of the source. Unless noted, calls come from the whole dose curve; as a rule, active = well fitted curve in the direction sought with a large enough effect; inconclusive = small, poorly fitted or top-dose-only effect, or another doubt; inactive = no such curve, though single readings can be large; an effect the other way counts as inactive or inconclusive.

For one test, the target named is Furin (Homo sapiens) (UniProt P09958). The experiment in a line: Furin counterscreen qHTS for Zika virus inhibitors (AID 1347149). Note: nearly all actives have a fitted effect of over 70% in size. Note: potency is the fitted concentration of half-maximal effect. An outline of the steps: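 Fluorogenic cleavage of BOC-RVRR-AMC (2 microM final, Km ~15 µM) was monitored (ex 340, em 450 nm) at 37C after 15 min RT preincubation of 5 nM furin with compounds in HEPES pH 7.0 buffer with CaCl2 and Triton X-100. Percent inhibition was fitted to a 4-parameter Hill curve.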
Furin (Homo sapiens), sequence (P09958 whole entry, looked up): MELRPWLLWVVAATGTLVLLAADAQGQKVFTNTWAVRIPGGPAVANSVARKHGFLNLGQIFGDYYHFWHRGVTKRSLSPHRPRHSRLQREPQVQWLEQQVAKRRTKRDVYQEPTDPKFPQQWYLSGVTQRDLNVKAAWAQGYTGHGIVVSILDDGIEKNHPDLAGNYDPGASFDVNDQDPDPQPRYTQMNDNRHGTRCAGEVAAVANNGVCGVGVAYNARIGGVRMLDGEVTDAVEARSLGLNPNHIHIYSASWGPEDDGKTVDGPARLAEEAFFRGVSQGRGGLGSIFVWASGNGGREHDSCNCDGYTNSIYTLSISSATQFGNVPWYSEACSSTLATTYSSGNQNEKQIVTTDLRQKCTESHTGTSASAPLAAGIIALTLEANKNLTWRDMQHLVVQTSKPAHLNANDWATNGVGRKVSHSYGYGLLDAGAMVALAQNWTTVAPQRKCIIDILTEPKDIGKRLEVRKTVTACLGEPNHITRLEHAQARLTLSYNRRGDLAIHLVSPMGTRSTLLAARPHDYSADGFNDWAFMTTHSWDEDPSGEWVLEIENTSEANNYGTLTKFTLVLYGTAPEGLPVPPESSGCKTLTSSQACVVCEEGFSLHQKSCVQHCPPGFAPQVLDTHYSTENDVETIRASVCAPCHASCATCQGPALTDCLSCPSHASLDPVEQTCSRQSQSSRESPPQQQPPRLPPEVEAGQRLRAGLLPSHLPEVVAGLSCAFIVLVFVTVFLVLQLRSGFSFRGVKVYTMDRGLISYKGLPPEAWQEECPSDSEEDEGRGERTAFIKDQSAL
On the technique in general: The purpose of a counterscreen is to sort out artefacts and off-target activity.

Test [1] concerns Zika virus NS2B-NS3 protease (linked construct). The experiment in a line: Confirmatory screen NINDS AMC qHTS for Zika virus inhibitors (AID 1347152). Note: potency is the fitted concentration of half-maximal effect; nearly all actives have a fitted effect of over 70% in size. An outline of the steps:
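In this dose-response qHTS, AMC release from 10 microM Bz-Nle-KRR-AMC by 1 nM linked protease is measured over 15 minutes (about 20% conversion) at pH 8.0. Percent inhibition is fitted to a 4-parameter Hill curve.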
Background: In qHTS, concentration-response curves come from the screen itself.

Test [2] has as its system Zika virus NS2B-NS3 protease (unlinked complex). The experiment in a line: Confirmatory screen GU AMC qHTS for Zika virus inhibitors (AID 1347153). Note: potency is the fitted concentration of half-maximal effect; nearly all actives have a fitted effect of over 70% in size. The settings on record: Recombinant NS2B-NS3 protease, AMC substrate fluorescence. An outline of the steps: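 Noncovalent NS2B hydrophilic domain/NS3 protease complex (25 nM) in 10 mM Tris-HCl pH 8.0, 0.01% Tween 20 was preincubated 15 min at room temperature with compounds. Then 10 µM AMC substrate (Km 18.3 µM) was added; fluorescence was read over 15 min and fitted to a 4-parameter Hill equation.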

Test [3] can be described thus: P-glycoprotein substrates identified in KB-8-5-11 adenocarcinoma cell line, qHTS therapeutic library screen (AID 1346987). For activity change, negative = cytotoxicity: series mostly up to about 44 µM; % is set by controls: 0 for no effect and ±100 for the full control effect. Note: nearly all actives have a fitted effect of over 65% in size. Note: potency is the fitted concentration of half-maximal effect. The essentials: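 P-gp-mediated resistance screen: KB-8-5-11 cells treated 72 h with compounds in dose-response. CellTiter-Glo viability.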
Test [4] concerns the target Atrial natriuretic peptide receptor 1 (Homo sapiens) (UniProt P16066). The experiment in a line: Natriuretic polypeptide receptor (hNpr1) antagonism - Pilot screen (AID 1347049; calls by dose curve;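 note: agonist-evoked cGMP luminescence read 20 min after hNppA addition; series mostly up to about 58 µM; % is set by controls: 0 for no effect and ±100 for the full control effect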). The essentials:
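HEK293 cells co-expressing hNpr1 and the GloSensor pGS-40F cGMP luciferase sensor were preloaded with 2% GloSensor reagent for 2 h. Compounds were added for 30 min at room temperature, then cells were stimulated with 0.1 nM hNppA for 20 min before luminescence readout.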

In test [5] the target is Atrial natriuretic peptide receptor 2 (Homo sapiens) (UniProt P20594). The experiment in a line: Natriuretic polypeptide receptor (hNpr2) antagonism - Pilot subtype selectivity assay (AID 1347050; calls by dose curve; note: potency is the fitted concentration of half-maximal effect). An outline of the steps:
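cGMP-sensor HEK293/hNpr2 cells; 2% GloSensor reagent 2 h RT; compounds 30 min; baseline luminescence read; 1 nM hNppC agonist 20 min RT; final luminescence read by CCD camera. Antagonism = reduced post-agonist signal.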

Test [6] concerns the target T1, Tyrosine-protein phosphatase non-receptor type substrate 1 (Homo sapiens) + Leukocyte surface antigen CD47 (Homo sapiens) (UniProt P78324+Q08722). The experiment in a line: CD47-SIRPalpha protein protein interaction - LANCE assay qHTS validation (AID 1347057; active = well fitted curve in the direction sought with a large enough effect in the signal ratio, with a control signal flat, not every such curve was filed as active; the % refers to the signal ratio; note: series mostly up to about 38 µM; 0% is about no effect). An outline of the steps: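 First, His-tagged CD47 and Eu-labelled anti-His antibody met the compound for 30 min; next, site-specifically biotinylated SIRPalpha was added for 30 min; finally streptavidin-APC was added before reading the TR-FRET ratio.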
(In general: TR-FRET usually uses a lanthanide donor and a delayed reading to cut background.)

The target in test [7] is T1, Tyrosine-protein phosphatase non-receptor type substrate 1 (Homo sapiens) + Leukocyte surface antigen CD47 (Homo sapiens). The experiment in a line: CD47-SIRPalpha protein protein interaction - HTRF assay qHTS validation (AID 1347058; active = well fitted curve in the direction sought with a large enough effect in the signal ratio, not every such curve was filed as active; the % refers to the signal ratio; note: series mostly up to about 38 µM; 0% is about no effect). An outline of the steps: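 TR-FRET read (Ch1/Ch2 ratio) of soluble extracellular CD47 and Avi-biotinylated SIRPalpha domains in PBS pH 7.4 with 0.05% IGEPAL; 7-point compound titration. Sequential 30 min room-temperature steps; non-biotinylated SIRPalpha as control inhibitor.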

For test [8] the target is unchanged. The experiment in a line: CD47-SIRPalpha protein protein interaction - Alpha assay qHTS validation (AID 1347059).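 Note: bead proximity luminescence from CD47 binding SIRPalpha after compound preincubation with SIRPalpha; % is set by controls: 0 for no effect and ±100 for the full control effect.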 An outline of the steps:
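Soluble extracellular domains: Avi-tag biotinylated SIRPalpha (25 nM) preincubated 30 min RT with compound, then 6His-CD47 (12.5 nM) 30 min; Ni-NTA acceptor and streptavidin donor beads (10 ug/mL) 30 min, AlphaScreen read. PBS pH 7.4, 0.05% IGEPAL.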

The target of test [9] is Parathyroid hormone/parathyroid hormone-related peptide receptor (Homo sapiens) (UniProt Q03431). The experiment in a line: qHTS for PTHR1 Agonists: Optimization Screen against the NCGC LOPAC library (AID 1347079).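 Note: GloSensor cAMP luminescence in HEK-293 GP2 cells expressing human PTHR1 with IBMX; 0% is about no effect.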 The essentials: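 Compounds were tested across a qHTS titration. PTHR1-expressing GP2 cells report cAMP rises via GloSensor luminescence after 1 hr compound exposure at 37C with IBMX present.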
Parathyroid hormone/parathyroid hormone-related peptide receptor (Homo sapiens), sequence (Q03431 whole entry, looked up): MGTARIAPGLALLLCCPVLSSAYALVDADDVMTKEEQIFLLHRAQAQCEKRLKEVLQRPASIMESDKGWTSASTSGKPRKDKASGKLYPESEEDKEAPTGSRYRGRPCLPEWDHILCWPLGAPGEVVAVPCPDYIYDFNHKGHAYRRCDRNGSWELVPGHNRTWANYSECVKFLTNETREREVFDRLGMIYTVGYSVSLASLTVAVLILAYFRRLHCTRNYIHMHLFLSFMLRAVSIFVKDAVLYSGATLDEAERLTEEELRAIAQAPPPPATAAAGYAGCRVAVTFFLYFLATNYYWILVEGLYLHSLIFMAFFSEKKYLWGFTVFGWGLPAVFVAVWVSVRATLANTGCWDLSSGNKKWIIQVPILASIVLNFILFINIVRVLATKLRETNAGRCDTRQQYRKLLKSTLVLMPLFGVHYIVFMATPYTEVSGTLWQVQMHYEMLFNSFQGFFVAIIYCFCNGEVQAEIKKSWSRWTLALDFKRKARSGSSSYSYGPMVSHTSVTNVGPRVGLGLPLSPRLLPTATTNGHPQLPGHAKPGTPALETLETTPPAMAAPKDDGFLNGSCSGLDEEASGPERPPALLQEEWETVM

Test [10] can be described thus: qHTS of pediatric cancer cell lines to identify multiple opportunities for drug repurposing: Primary screen for SJ-GBM2 cells (AID 1347091). Note: potency is the fitted concentration of half-maximal effect. The settings on record: SJ-GBM2 viability, CellTiter-Glo luminescence, 48 h. An outline of the steps:
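Eight- or eleven-point concentration series, 48 h treatment at 37 degrees C in growth media; readout CellTiter-Glo luminescence. Potency and efficacy were taken from the concentration-response curves.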

A short description of test [11]: qHTS of pediatric cancer cell lines to identify multiple opportunities for drug repurposing: Primary screen for Saos-2 cells (AID 1347097). Note: potency is the fitted concentration of half-maximal effect; nearly all actives have a fitted effect of over 40% in size. The settings on record: Saos-2 viability, CellTiter-Glo ATP luminescence, 48 h. The essentials: (§1)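 Quantitative HTS format: each compound titrated (MIPE 11 points from 0.78 nM, NPC 8 points from 0.59 nM) onto cells plated 5 hours earlier. After 48 h at 37 degrees C, CellTiter-Glo luminescence was recorded.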

A short description of test [12]: qHTS of pediatric cancer cell lines to identify multiple opportunities for drug repurposing: Primary screen for SK-N-SH cells (AID 1347098). Note: potency is the fitted concentration of half-maximal effect; nearly all actives have a fitted effect of over 65% in size. The settings on record: SK-N-SH viability, CellTiter-Glo luminescence, 48 h. An outline of the steps: (§2)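 Cells (500-1,000/well) rested 5 h, then received compounds for 48 h; metabolically active cells were measured by CellTiter-Glo luminescence. Final concentrations spanned up to 46 µM (MIPE, 11-point) or 0.59 nM-46 µM (NPC, 8-point) in primary screens, 11-point in follow-ups.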

Test [13] is described as follows: qHTS of pediatric cancer cell lines to identify multiple opportunities for drug repurposing: Primary screen for BT-12 cells (AID 1347101). Note: potency is the fitted concentration of half-maximal effect; nearly all actives have a fitted effect of over 25% in size. As to conditions: BT-12 viability, CellTiter-Glo luminescence, 48 h. An outline of the steps: as §2
Test [14] is described as follows: qHTS of pediatric cancer cell lines to identify multiple opportunities for drug repurposing: Primary screen for Rh18 cells (AID 1347102). Note: potency is the fitted concentration of half-maximal effect; nearly all actives have a fitted effect of over 65% in size. The settings on record: Rh18 rhabdomyosarcoma viability, CellTiter-Glo luminescence, 48 h. An outline of the steps:
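Cells (500-1,000/well) in growth media were settled 5 h at 37 degrees C, then given compounds for 48 h. Viability was read as CellTiter-Glo luminescence. Primary runs used MIPE at 11 points (0.78 nM-46 µM) and NPC at 8 points (0.59 nM-46 µM); follow-ups used 11 points.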

The nature of test [15]: qHTS of pediatric cancer cell lines to identify multiple opportunities for drug repurposing: Primary screen for OHS-50 cells (AID 1347103). Note: potency is the fitted concentration of half-maximal effect; nearly all actives have a fitted effect of over 40% in size. The settings on record: OHS-50 osteosarcoma viability, CellTiter-Glo luminescence, 48 h. The essentials: as §2
Test [16] is described as follows: qHTS of pediatric cancer cell lines to identify multiple opportunities for drug repurposing: Primary screen for RD cells (AID 1347104). Note: potency is the fitted concentration of half-maximal effect; nearly all actives have a fitted effect of over 55% in size. The settings on record: RD rhabdomyosarcoma viability, CellTiter-Glo luminescence, 48 h. The essentials:
as §1

T1 sequence (P78324 whole entry, looked up): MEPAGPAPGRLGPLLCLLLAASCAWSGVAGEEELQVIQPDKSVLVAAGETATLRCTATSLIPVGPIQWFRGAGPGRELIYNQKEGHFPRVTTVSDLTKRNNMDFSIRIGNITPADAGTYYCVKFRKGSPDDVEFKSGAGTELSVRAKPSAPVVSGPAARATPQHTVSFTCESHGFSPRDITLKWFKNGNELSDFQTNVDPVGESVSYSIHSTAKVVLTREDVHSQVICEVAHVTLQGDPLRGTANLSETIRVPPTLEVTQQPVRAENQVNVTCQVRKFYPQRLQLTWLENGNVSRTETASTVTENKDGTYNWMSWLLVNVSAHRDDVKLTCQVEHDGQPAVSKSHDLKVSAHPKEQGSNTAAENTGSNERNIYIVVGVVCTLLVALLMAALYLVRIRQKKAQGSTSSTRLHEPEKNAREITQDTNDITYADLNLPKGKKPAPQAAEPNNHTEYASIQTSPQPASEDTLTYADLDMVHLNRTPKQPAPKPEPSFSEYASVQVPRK
T1 sequence (Q08722 whole entry, looked up): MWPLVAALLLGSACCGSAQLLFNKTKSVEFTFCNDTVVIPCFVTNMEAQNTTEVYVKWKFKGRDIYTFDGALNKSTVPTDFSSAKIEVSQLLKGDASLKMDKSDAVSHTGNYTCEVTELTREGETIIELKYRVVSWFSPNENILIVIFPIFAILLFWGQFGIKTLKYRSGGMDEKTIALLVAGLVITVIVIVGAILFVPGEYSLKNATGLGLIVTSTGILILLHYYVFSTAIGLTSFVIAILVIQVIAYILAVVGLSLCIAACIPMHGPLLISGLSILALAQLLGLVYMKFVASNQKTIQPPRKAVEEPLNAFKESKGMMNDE
Atrial natriuretic peptide receptor 2 (Homo sapiens), sequence (P20594 whole entry, looked up): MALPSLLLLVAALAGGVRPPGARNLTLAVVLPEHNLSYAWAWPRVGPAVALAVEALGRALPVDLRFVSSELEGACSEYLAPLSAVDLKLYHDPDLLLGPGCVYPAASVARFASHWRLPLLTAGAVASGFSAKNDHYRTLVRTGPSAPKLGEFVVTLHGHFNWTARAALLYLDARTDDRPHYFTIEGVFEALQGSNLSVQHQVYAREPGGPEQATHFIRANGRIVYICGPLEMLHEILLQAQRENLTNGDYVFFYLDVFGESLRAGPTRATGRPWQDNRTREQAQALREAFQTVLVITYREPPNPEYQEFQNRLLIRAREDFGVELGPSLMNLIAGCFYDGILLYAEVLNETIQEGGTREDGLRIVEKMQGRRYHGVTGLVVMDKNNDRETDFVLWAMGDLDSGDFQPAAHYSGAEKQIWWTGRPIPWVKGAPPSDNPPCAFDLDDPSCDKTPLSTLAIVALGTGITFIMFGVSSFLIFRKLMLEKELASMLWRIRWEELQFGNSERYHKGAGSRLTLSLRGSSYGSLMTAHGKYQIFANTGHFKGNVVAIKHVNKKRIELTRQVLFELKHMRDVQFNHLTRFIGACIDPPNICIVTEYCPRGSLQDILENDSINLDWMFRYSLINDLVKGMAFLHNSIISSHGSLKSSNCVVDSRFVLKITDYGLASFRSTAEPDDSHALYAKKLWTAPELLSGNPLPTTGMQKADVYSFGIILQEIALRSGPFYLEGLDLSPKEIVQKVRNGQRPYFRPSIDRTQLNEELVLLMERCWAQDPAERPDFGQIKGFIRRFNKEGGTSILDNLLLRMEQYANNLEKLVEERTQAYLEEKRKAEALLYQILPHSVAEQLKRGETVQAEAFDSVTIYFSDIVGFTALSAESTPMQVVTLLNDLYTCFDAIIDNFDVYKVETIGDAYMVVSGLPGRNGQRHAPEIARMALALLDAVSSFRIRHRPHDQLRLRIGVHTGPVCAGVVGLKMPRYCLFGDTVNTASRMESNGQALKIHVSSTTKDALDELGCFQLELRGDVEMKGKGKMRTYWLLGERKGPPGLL
Atrial natriuretic peptide receptor 1 (Homo sapiens), sequence (P16066 whole entry, looked up): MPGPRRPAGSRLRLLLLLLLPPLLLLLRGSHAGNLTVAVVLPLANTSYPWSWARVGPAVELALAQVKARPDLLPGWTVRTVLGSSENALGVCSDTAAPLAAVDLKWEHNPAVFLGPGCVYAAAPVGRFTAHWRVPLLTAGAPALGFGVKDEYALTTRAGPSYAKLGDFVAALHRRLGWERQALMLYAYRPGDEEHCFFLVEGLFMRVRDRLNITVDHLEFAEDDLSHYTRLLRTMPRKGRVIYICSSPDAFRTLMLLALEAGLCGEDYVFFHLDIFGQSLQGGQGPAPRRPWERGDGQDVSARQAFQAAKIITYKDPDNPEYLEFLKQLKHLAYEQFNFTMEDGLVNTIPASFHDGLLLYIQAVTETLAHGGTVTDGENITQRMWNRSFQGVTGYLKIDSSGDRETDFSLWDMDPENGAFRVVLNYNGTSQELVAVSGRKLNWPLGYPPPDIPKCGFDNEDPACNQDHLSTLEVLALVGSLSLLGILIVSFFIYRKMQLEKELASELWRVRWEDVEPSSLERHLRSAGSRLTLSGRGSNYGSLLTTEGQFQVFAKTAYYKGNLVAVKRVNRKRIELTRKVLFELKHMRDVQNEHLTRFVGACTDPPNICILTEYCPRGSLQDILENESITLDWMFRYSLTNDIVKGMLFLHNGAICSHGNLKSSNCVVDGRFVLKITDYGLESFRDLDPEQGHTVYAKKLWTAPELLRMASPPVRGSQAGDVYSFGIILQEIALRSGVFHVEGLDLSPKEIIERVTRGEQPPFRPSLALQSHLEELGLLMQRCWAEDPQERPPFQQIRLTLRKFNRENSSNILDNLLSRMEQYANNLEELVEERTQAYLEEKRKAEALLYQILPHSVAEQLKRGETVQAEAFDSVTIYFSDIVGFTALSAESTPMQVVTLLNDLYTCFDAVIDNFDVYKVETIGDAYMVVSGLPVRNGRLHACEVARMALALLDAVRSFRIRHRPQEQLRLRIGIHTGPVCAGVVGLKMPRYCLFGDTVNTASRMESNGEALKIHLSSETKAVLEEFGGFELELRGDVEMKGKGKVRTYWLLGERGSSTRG

Take `CCCCCCCOc1cc2c(cc1/C(C)=C/c1ccc(C(=O)O)cc1)C(C)(C)CCS2(=O)=O`: the Potency is 55.5 µM (active) in the test with Furin (Homo sapiens), 8.79 µM (active) in [1] and 8.79 µM (active) in [2].

Turning to `O=S(=O)(Nc1cc(Cl)c(Oc2cnc3ccccc3c2)c(Cl)c1)c1ccc(Cl)cc1Cl`, the Potency in test [1] was 13.9 µM (active).

Take `CNc1cccc(CCOc2ccc3c(c2)CN(CC(F)(F)F)C(=O)[C@H](CC(=O)O)C3)n1`: the Potency result in [3] was “inactive”.

Turning to `CN[C@H]1CC[C@@H](c2ccc(Cl)c(Cl)c2)c2ccccc21`, the molecule was called inactive in test [4], in test [6], in test [7], in test [8] and in test [9]. Also, the Potency in test [5] is 14.7 µM (active); in [10], 23.7 µM (active); in test [11], 23.7 µM (active); in test [12] it was 10.9 µM (active); in [13], 21.9 µM (active); in test [14], 23.7 µM (active). Besides, the Potency in test [15] is 15.5 µM (active).

For the molecule `O=C(NCCCN1CCC2(CC1)OCc1ccccc12)[C@H]1CCCN1Cc1ccccc1`, in test [3], the Potency entry was “inactive”.

`CCCCCc1ccc(/C=C/C(=O)Nc2cc(Cl)ccc2C(=O)O)cc1`: the Potency result in test [3] was “inactive”. Besides, the Potency is 39.3 µM (active) with Furin (Homo sapiens), 8.79 µM (active) in [1] and 9.87 µM (active) in test [2].

`CCCCCCCCn1cc(CN(CC)CC)c2cc(-c3cnc(N)nc3)ccc21`: in test [3], the Potency was 18.4 µM (active).

As for `CC#C[C@@H](CC(=O)O)c1ccc(OCc2ccc(CN3CCC4(C=Cc5ccccc54)CC3)s2)cc1`, the Potency result in the test with Furin (Homo sapiens) was “inactive”. Besides, the Potency in test [1] was 35 µM (active); in test [2] it was 39.3 µM (active).

Consider `O=C(O)c1cccc(-c2ccc(-c3cn(C(=O)N4CCCCC4Cc4ccccc4)nn3)cc2)c1` (stereo not given), for which, in test [3], the Potency entry was “inactive”. Also, the results for the Potency (with Furin (Homo sapiens); in test [1]; in test [2]) were 55.5 µM (active), 27.8 µM (active) and 31.2 µM (active), respectively.

As to `C[C@H]1CC[C@@]2(OC1)O[C@H]1CC3[C@@H]4CC[C@@H]5C[C@@H](O[C@@H]6O[C@H](CO)[C@@H](O[C@@H]7O[C@H](CO[C@@H]8OC[C@@H](O)[C@H](O)[C@H]8O)[C@@H](O[C@@H]8O[C@H](CO)[C@H](O)[C@H](O)[C@H]8O)[C@H](O)[C@H]7O)[C@H](O)[C@H]6O)CC[C@]5(C)C4CC[C@]3(C)[C@H]1[C@@H]2C` (stereo not given in full), the activity change, negative = cytotoxicity in [3] was 3.95% [at 9.29 µM].

With `C=CCNC1=C2C[C@@H](C)C[C@H](OC)[C@H](O)[C@@H](C)/C=C(\C)[C@H](OC(N)=O)[C@@H](OC)/C=C\C=C(/C)C(=O)NC(=CC1=O)C2=O`, in test [3], the Potency was 16.4 µM (active).

With `O=C(Nc1ccc(/C=C/c2ccc(NC(=O)c3cc(S(=O)(=O)O)c4cccnc4c3O)cc2S(=O)(=O)O)c(S(=O)(=O)O)c1)c1cc(S(=O)(=O)O)c2cccnc2c1O`, the Potency result in test [3] is “inactive”. Besides, in the test with Furin (Homo sapiens), the Potency is 46.9 µM (active).

Take `Oc1cccc(-c2c3nc(c(-c4cccc(O)c4)c4ccc([nH]4)c(-c4cccc(O)c4)c4nc(c(-c5cccc(O)c5)c5ccc2[nH]5)CC4)C=C3)c1`: the Potency in test [10] was 21.1 µM (active); in [16], 26.6 µM (active). Besides, in the test with Furin (Homo sapiens), the Potency entry is “inactive”.

As for `N#Cc1ccc(N2N=C3c4ccc(C(=O)O)cc4CC[C@@H]3[C@@H]2C2CCCC2)cc1Cl`, the Potency entry with Furin (Homo sapiens) is “inactive”. The Potency in [1] was 8.79 µM (active); in test [2] it was 15.6 µM (active).

As for `COc1ccc(-c2ccccc2)cc1NS(=O)(=O)c1cc(Cl)cc(Cl)c1O`, the Potency result in [3] is “inactive”. In addition, the Potency is 30.4 µM (active) with Furin (Homo sapiens) and 7.64 µM (active) in [1].

Regarding `Cc1cc(C)c2c(c1)C(N(Cc1cc(C(F)(F)F)cc(C(F)(F)F)c1)c1nnn(C)n1)CCCN2CC1CCC(C(=O)O)CC1` (stereo not given), the Potency in [1] and in test [2] was 22.1 µM (active) each time.

Regarding `C=C1/C(=C/C=C2\CCC[C@@]3(C)C2CCC3[C@H](C)/C=C/[C@@H](O)C2CC2)C[C@@H](O)C[C@@H]1O` (stereo not given in full), the Potency result in test [3] was “inactive”.

As for `CC(C)C[C@H](C(=O)O)c1cc(-c2ccc(C(F)(F)F)cc2)cc(-c2ccc(C(F)(F)F)cc2)c1`, the Potency with Furin (Homo sapiens) is 17.5 µM (active); in [1], 9.87 µM (active); in [2], 15.6 µM (active).

As to `COc1cc2c(c(OC)c1OC)-c1c(cc3c(c1OC)OCO3)C[C@@H](C)[C@](C)(O)C2`, in test [3], the Potency entry is “inactive”.
